Consider 31 molecules from paper PMC9911399, “Two distinct binding modes provide the RNA-binding protein RbFox with extraordinary sequence specificity”.

B1: UGGGUAU (DNA:RNA)
RNA: GGGAGACCGGAAUUCAGAUUGUCCUGGGUAUUUAAAUCCCGUCGUAGCCACCA
DNA 1: CAATCTGAATTCCGGTCTCCC
DNA 2: TGGTGGCTACGACGGGATT
B2: GUUCCGU (DNA:RNA)
RNA: B1 RNA with U25G, G26U, G27U, G28C, U29C, A30G
DNA 1: CAATCTGAATTCCGGTCTCCC
DNA 2: TGGTGGCTACGACGGGATT
B3: AUAUCCC (DNA:RNA)
RNA: GGGAGACCGGAAUUCAGAUUGUCCAUAUCCCUUAAAUCCCGUCGUAGCCACCA
DNA 1: CAATCTGAATTCCGGTCTCCC
DNA 2: TGGTGGCTACGACGGGATT
B4: UGAUACC (DNA:RNA)
RNA: B3 RNA with A25U, U26G, C29A
DNA 1: CAATCTGAATTCCGGTCTCCC
DNA 2: TGGTGGCTACGACGGGATT
B5: CCUAGCC (DNA:RNA)
RNA: B3 RNA with A25C, U26C, A27U, U28A, C29G
DNA 1: CAATCTGAATTCCGGTCTCCC
DNA 2: TGGTGGCTACGACGGGATT
B6: GGAAGUC (DNA:RNA)
RNA: B3 RNA with A25G, U26G, U28A, C29G, C30U
DNA 1: CAATCTGAATTCCGGTCTCCC
DNA 2: TGGTGGCTACGACGGGATT
B7: UUGUCCG (DNA:RNA)
RNA: B3 RNA with A25U, A27G, C31G
DNA 1: CAATCTGAATTCCGGTCTCCC
DNA 2: TGGTGGCTACGACGGGATT
B8: UGGUACG (DNA:RNA)
RNA: B1 RNA with G28U, U29A, A30C, U31G
DNA 1: CAATCTGAATTCCGGTCTCCC
DNA 2: TGGTGGCTACGACGGGATT
B9: CGGUACG (DNA:RNA)
RNA: B3 RNA with A25C, U26G, A27G, C29A, C31G
DNA 1: CAATCTGAATTCCGGTCTCCC
DNA 2: TGGTGGCTACGACGGGATT
B10: UGGUACC (DNA:RNA)
RNA: B3 RNA with A25U, U26G, A27G, C29A
DNA 1: CAATCTGAATTCCGGTCTCCC
DNA 2: TGGTGGCTACGACGGGATT
B11: GUCCUUG (DNA:RNA)
RNA: B3 RNA with A25G, A27C, U28C, C29U, C30U, C31G
DNA 1: CAATCTGAATTCCGGTCTCCC
DNA 2: TGGTGGCTACGACGGGATT
B12: UUGUUCG (DNA:RNA)
RNA: B3 RNA with A25U, A27G, C29U, C31G
DNA 1: CAATCTGAATTCCGGTCTCCC
DNA 2: TGGTGGCTACGACGGGATT
B13: GUAACCG (DNA:RNA)
RNA: B3 RNA with A25G, U28A, C31G
DNA 1: CAATCTGAATTCCGGTCTCCC
DNA 2: TGGTGGCTACGACGGGATT
B14: UGAUCUC (DNA:RNA)
RNA: B3 RNA with A25U, U26G, C30U
DNA 1: CAATCTGAATTCCGGTCTCCC
DNA 2: TGGTGGCTACGACGGGATT
B15: UGCUGAG (DNA:RNA)
RNA: B1 RNA with G27C, G28U, U29G, U31G
DNA 1: CAATCTGAATTCCGGTCTCCC
DNA 2: TGGTGGCTACGACGGGATT
B16: GAAUGUU (DNA:RNA)
RNA: B3 RNA with A25G, U26A, C29G, C30U, C31U
DNA 1: CAATCTGAATTCCGGTCTCCC
DNA 2: TGGTGGCTACGACGGGATT
B17: CGAUUGU (DNA:RNA)
RNA: B1 RNA with U25C, G27A, G28U, A30G
DNA 1: CAATCTGAATTCCGGTCTCCC
DNA 2: TGGTGGCTACGACGGGATT
B18: CGAAUUG (DNA:RNA)
RNA: B1 RNA with U25C, G27A, G28A, A30U, U31G
DNA 1: CAATCTGAATTCCGGTCTCCC
DNA 2: TGGTGGCTACGACGGGATT
B19: CCGAAUG (DNA:RNA)
RNA: B1 RNA with U25C, G26C, G28A, U29A, A30U, U31G
DNA 1: CAATCTGAATTCCGGTCTCCC
DNA 2: TGGTGGCTACGACGGGATT
B20: CGAAAUG (DNA:RNA)
RNA: B3 RNA with A25C, U26G, U28A, C29A, C30U, C31G
DNA 1: CAATCTGAATTCCGGTCTCCC
DNA 2: TGGTGGCTACGACGGGATT
B21: GGAAUGU (DNA:RNA)
RNA: B1 RNA with U25G, G27A, G28A, A30G
DNA 1: CAATCTGAATTCCGGTCTCCC
DNA 2: TGGTGGCTACGACGGGATT
B22: CGAAUGU (DNA:RNA)
RNA: B1 RNA with U25C, G27A, G28A, A30G
DNA 1: CAATCTGAATTCCGGTCTCCC
DNA 2: TGGTGGCTACGACGGGATT
B23: CGUCGUU (DNA:RNA)
RNA: B1 RNA with U25C, G27U, G28C, U29G, A30U
DNA 1: CAATCTGAATTCCGGTCTCCC
DNA 2: TGGTGGCTACGACGGGATT
B24: GUAAUGU (DNA:RNA)
RNA: B3 RNA with A25G, U28A, C29U, C30G, C31U
DNA 1: CAATCTGAATTCCGGTCTCCC
DNA 2: TGGTGGCTACGACGGGATT
B25: GAUGUUU (DNA:RNA)
RNA: B1 RNA with U25G, G26A, G27U, A30U
DNA 1: CAATCTGAATTCCGGTCTCCC
DNA 2: TGGTGGCTACGACGGGATT
B26: GAAAUGU (DNA:RNA)
RNA: B1 RNA with U25G, G26A, G27A, G28A, A30G
DNA 1: CAATCTGAATTCCGGTCTCCC
DNA 2: TGGTGGCTACGACGGGATT
B27: CCCCGAA (DNA:RNA)
RNA: B1 RNA with U25C, G26C, G27C, G28C, U29G, U31A
DNA 1: CAATCTGAATTCCGGTCTCCC
DNA 2: TGGTGGCTACGACGGGATT
B28: CACAGAG (DNA:RNA)
RNA: B1 RNA with U25C, G26A, G27C, G28A, U29G, U31G
DNA 1: CAATCTGAATTCCGGTCTCCC
DNA 2: TGGTGGCTACGACGGGATT
B29: ACGGAAU (DNA:RNA)
RNA: B1 RNA with U25A, G26C, U29A
DNA 1: CAATCTGAATTCCGGTCTCCC
DNA 2: TGGTGGCTACGACGGGATT
B30: AUGUUAC (DNA:RNA)
RNA: B3 RNA with A27G, C29U, C30A
DNA 1: CAATCTGAATTCCGGTCTCCC
DNA 2: TGGTGGCTACGACGGGATT
B31: CGGGGCG (DNA:RNA)
RNA: B1 RNA with U25C, U29G, A30C, U31G
DNA 1: CAATCTGAATTCCGGTCTCCC
DNA 2: TGGTGGCTACGACGGGATT

Residue numbers refer to the chain shown, from its start. The full ranking holds about 16,000 sequences; the median of “ka relative to ugcaugu” is about 0.096, and the highest 2% start at about 0.35. What follows is part of a selection rich in the highest values, with near analogues and random picks from the rest.

The target in this assay is T1, RBFOX1 RRM RbFoxmut (Fox-RRM*) (Homo sapiens, UniProt Q9NWB1 109-208, R118D;E147R;N151S;E152T).
T1 sequence: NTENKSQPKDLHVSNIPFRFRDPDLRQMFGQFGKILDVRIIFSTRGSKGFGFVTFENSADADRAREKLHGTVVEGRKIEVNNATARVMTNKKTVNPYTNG
Put plainly: EMSA; HiTS-Eq, 1 nM pool, 10 min; buffer printed only for the single-RNA assays: 10 mM Tris pH 7.5, 150 mM NaCl, 3.4 mM EDTA, 0.001% NP-40, 30 C. As to conditions: tags: His6 N-terminal (pET28a); label: 5' 32P. An outline of the steps:
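These values rest on relative association constants, computed from read-count changes of each RNA species versus the control reaction and normalised to the cognate motif. Reads came from free RNA recovered by 8% native PAGE after purified RbFox RRM (wild type or mutant) at increasing concentrations was equilibrated for 10 min in 50 µL with 1 nM of a 5′-radiolabelled pool with 7 randomized nucleotides and DNA-annealed flanks.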
Background: A gel shift assay detects complexes by their altered migration in electrophoresis.
For B1, the binding signal is 0.172 KA relative to UGCAUGU.

In the case of B2, the binding signal was 0.127 KA relative to UGCAUGU.

Take B3: the binding signal was 0.0954 KA relative to UGCAUGU.

For B4, the binding signal was 0.103 KA relative to UGCAUGU.

Consider B5, for which the binding signal is 0.149 KA relative to UGCAUGU.

With B6, the binding signal was 0.111 KA relative to UGCAUGU.

B7: the binding signal is 0.188 KA relative to UGCAUGU.

With B8, the binding signal was 0.367 KA relative to UGCAUGU.

For B9, the binding signal is 0.24 KA relative to UGCAUGU.

Consider B10, for which the binding signal was 0.133 KA relative to UGCAUGU.

In the case of B11, the binding signal is 0.116 KA relative to UGCAUGU.

On to B12, for which the binding signal is 0.463 KA relative to UGCAUGU.

As for B13, the binding signal is 0.114 KA relative to UGCAUGU.

In the case of B14, the binding signal was 0.0775 KA relative to UGCAUGU.

Consider B15, for which the binding signal was 0.102 KA relative to UGCAUGU.

B16: the binding signal is 0.884 KA relative to UGCAUGU.

As for B17, the binding signal was 0.206 KA relative to UGCAUGU.

With B18, the binding signal is 0.141 KA relative to UGCAUGU.

With B19, the binding signal is 1.39 KA relative to UGCAUGU.

Regarding B20, the binding signal is 0.101 KA relative to UGCAUGU.

As for B21, the binding signal was 0.959 KA relative to UGCAUGU.

Take B22: the binding signal is 1.07 KA relative to UGCAUGU.

For the molecule B23, the binding signal is 0.108 KA relative to UGCAUGU.

Consider B24, for which the binding signal is 0.154 KA relative to UGCAUGU.

For B25, the binding signal was 0.125 KA relative to UGCAUGU.

Regarding B26, the binding signal was 0.0843 KA relative to UGCAUGU.

For the molecule B27, the binding signal was 0.136 KA relative to UGCAUGU.

For the molecule B28, the binding signal was 0.124 KA relative to UGCAUGU.

With B29, the binding signal is 0.115 KA relative to UGCAUGU.

As for B30, the binding signal was 0.161 KA relative to UGCAUGU.

For the molecule B31, the binding signal was 0.16 KA relative to UGCAUGU.
